TPT1 inhibitor = C. albicans TPT1 enzyme inhibition; 300,000 tested, 0.81% active; recombinant caTPT1, FP RNA substrate dephosphorylation; inhibition, % at 5 µM;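 active means inhibition above the mean of all tested compounds plus 3 SD, set per screening campaign, cut at about 24% in these data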;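 further: plate controls were DMSO alone for no effect and ferristatin control at 100 nM for full effect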
PHOSPHO1 block = blocks human PHOSPHO1 phosphatase activity; inhibition, % at 13.3 µM; Q8TCT1; recombinant PHOSPHO1, absorbance phosphatase assay; AID 1565; 290,000 tested, 1.1% active; in the data active means inhibition above about 60%
Target sequence (Q8TCT1 whole entry, looked up): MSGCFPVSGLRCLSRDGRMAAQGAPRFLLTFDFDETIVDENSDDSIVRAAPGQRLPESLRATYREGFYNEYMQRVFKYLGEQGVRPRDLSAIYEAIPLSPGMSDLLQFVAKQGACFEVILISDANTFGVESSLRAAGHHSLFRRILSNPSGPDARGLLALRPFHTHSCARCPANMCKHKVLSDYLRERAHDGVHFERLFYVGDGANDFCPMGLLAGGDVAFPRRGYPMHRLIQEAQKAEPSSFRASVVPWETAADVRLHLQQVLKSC
WT yeast gro inh = growth inhibition of WT yeast, mitochondrial fusion screen | AID 1362 | 190,000 tested, 2.1% active | mitochondrial fusion phenotypic screen, WT strain | inhibition, % at 10 µM; in the data active means inhibition above about 58%; tested in S. cerevisiae
Rtt109 Vps75 = blocks Candida albicans Rtt109/Vps75 acetyltransferase activity; purified Rtt109/Vps75, ThioGlo CoA-SH fluorescence, 4 h; inhibition, % at 34.9 µM; Q5AAJ8; 330,000 tested, 0.16% active;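 active means inhibition of at least 50% in every replicate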
SKKanGAS inh = inhibitors of SKKanGAS S. pyogenes growth in kanamycin (SK-promoter or general growth effect); BacTiter-Glo, 6 h; 300,000 tested, 1.3% active; inhibition, % at 7.5 µM;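 active means mean replicate score, as percent of positive control median, at least 50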;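 further: strain carries kanamycin resistance gene driven by streptokinase promoter and grows in 40 µg/ml kanamycin; loss of luminescence reflects streptokinase promoter inhibition or plain growth inhibition; 0% = median of DMSO wells and 100% = positive control at its reference dose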
Platelet DG rel = platelet dense granule release activity. human platelet-rich plasma, SFLLRN dense granule ATP release, luminescence. inhibition, %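 (compounds screened at 7.5 µM in platelet-rich plasma)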. 300,000 tested, 0.22% active. AID 1663;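 active means mean replicate score, as percent of positive control, at or above 50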
TPT1 inh confirm = TPT1 (C. albicans) inhibition, confirmation; shares compounds with TPT1 inhibitor; recombinant caTPT1, fluorescence polarization, RNase T1 coupled; inhibition, % at 5 µM; 2,400 tested, 74% active;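 active means inhibition above the primary screen limit, the mean inhibition of all tested compounds plus 3 SD, cut at about 25% in these data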
RNase T1 counter = blocks Aspergillus oryzae RNase T1, a TPT1 counter-screen | shares compounds with TPT1 inhibitor | RNase T1 cleavage, fluorescence polarization, 1536-well | inhibition, % at 5 µM | 2,400 tested, 83% active | AID 2153;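 active means inhibition above the solvent-only control well mean plus 3 SD, limit set per screening run, cut at about 23% in these data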;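 further: plate controls were DMSO wells with enzyme for no effect and wells without RNase T1 for full effect; inhibitors block cleavage so intact labeled substrate keeps polarization high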
Target sequence (P00651 whole entry, looked up): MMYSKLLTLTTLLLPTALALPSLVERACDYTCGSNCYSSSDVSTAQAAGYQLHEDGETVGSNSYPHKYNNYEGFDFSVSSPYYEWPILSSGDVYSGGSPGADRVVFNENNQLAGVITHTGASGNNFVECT
The depositor's hits bear a star. Sampled rows, rich in hits. Any-hit rate of the full collection: about 3.9%.

Results for O=C(COC(=O)/C=C/c1ccccc1)NC(=O)NCc1ccccc1 ?
Rtt109 Vps75: 0

How did COc1cc(/C=C(/C#N)c2nc3ccccc3c(=O)[nH]2)ccc1O do in these assays?
TPT1 inhibitor: 102*; PHOSPHO1 block: -21; WT yeast gro inh: -4; Rtt109 Vps75: -2; SKKanGAS inh: 34; Platelet DG rel: 6; TPT1 inh confirm: 126*; RNase T1 counter: 124*

How did S=C(NCc1ccc2c(c1)OCO2)NC1CCN(Cc2ccccc2)CC1 do in these assays?
TPT1 inhibitor: -1; PHOSPHO1 block: 13; Rtt109 Vps75: 4; SKKanGAS inh: -8; Platelet DG rel: 3

How did O=C(Nc1cccc(Cl)c1)C1=Cc2cc(Cl)ccc2OC1 do in these assays?
TPT1 inhibitor: -3; PHOSPHO1 block: 6; WT yeast gro inh: 21; Rtt109 Vps75: -3; SKKanGAS inh: 32; Platelet DG rel: -24

Results for O=C(CCCCCn1c(=S)[nH]c2cc3c(cc2c1=O)OCO3)N1CCN(Cc2ccccc2)CC1 ?
TPT1 inhibitor: 1; PHOSPHO1 block: -17; WT yeast gro inh: 11; Rtt109 Vps75: 3; Platelet DG rel: -5

Results for O=C(NC(C(=O)c1ccccc1)c1ccccc1)c1ccccc1 (centres undefined) ?
Rtt109 Vps75: -6

How did CCOC(=O)/C=C/C(=O)Nc1ccc(S(=O)(=O)Nc2c(C)cc(C)cc2C)cc1 do in these assays?
TPT1 inhibitor: 0; PHOSPHO1 block: 1; WT yeast gro inh: -6; Rtt109 Vps75: -10; SKKanGAS inh: -12; Platelet DG rel: 3

What do the screens show for `Cc1ccc(S(=O)(=O)Nc2ccc(O)c3ncccc23)cc1`?
TPT1 inhibitor: -4; PHOSPHO1 block: -33; WT yeast gro inh: -17; Rtt109 Vps75: 8; SKKanGAS inh: 0; Platelet DG rel: 9

How did CCOC(=O)N1CCN(c2cc(NCCC(=O)O)c3c4c(onc24)-c2ccccc2C3=O)CC1 do in these assays?
TPT1 inhibitor: 137*; PHOSPHO1 block: 44; WT yeast gro inh: 35; Rtt109 Vps75: -1; TPT1 inh confirm: 185*; RNase T1 counter: 152*

How did CC1=NOC(=O)/C1=C\c1ccc(-c2ccc(Cl)cc2Cl)o1 do in these assays?
PHOSPHO1 block: -23; WT yeast gro inh: 85*; Rtt109 Vps75: -4; SKKanGAS inh: 70*

How did COc1cc(/C=C(\C#N)C(=O)c2c[nH]c3ccccc23)cc(OC)c1O do in these assays?
TPT1 inhibitor: 128*; PHOSPHO1 block: -2; WT yeast gro inh: 0; Rtt109 Vps75: 20; SKKanGAS inh: 2; Platelet DG rel: 3; TPT1 inh confirm: 156*; RNase T1 counter: 143*

How did N#C/C(=C/c1ccc(-c2ccc(S(N)(=O)=O)cc2)o1)C(=O)Nc1ccccc1 do in these assays?
TPT1 inhibitor: 1; PHOSPHO1 block: -9; WT yeast gro inh: -16; Rtt109 Vps75: -6; SKKanGAS inh: 17; Platelet DG rel: -4

What do the screens show for `Cc1ccc(CN=Cc2[nH]c3ccc(Br)c(Cl)c3c2O)cc1`?
TPT1 inhibitor: 70*; PHOSPHO1 block: 6; WT yeast gro inh: 64*; Rtt109 Vps75: -13; SKKanGAS inh: 15; Platelet DG rel: 0; TPT1 inh confirm: 130*; RNase T1 counter: 129*

Results for CN(C)CC(C(=O)c1ccccc1)c1ccccc1 (centres undefined) ?
TPT1 inhibitor: 2; PHOSPHO1 block: 14; WT yeast gro inh: 77*; Rtt109 Vps75: 7; SKKanGAS inh: -5; Platelet DG rel: 1

What do the screens show for `CCN(CC)C(=O)c1ccc(/C=C/c2c[nH]c3ccccc23)[n+](C)c1`?
TPT1 inhibitor: 103*; PHOSPHO1 block: -13; WT yeast gro inh: -10; Rtt109 Vps75: 3; SKKanGAS inh: -1; Platelet DG rel: -3; TPT1 inh confirm: 110*; RNase T1 counter: 112*

How did Cc1ccccc1C(=O)NCC(=O)N1CCN(C/C=C/c2ccccc2)CC1 do in these assays?
Rtt109 Vps75: 10

Results for Cn1c(CN2CCCC2)nc2cc(NC(=O)COc3ccc(Cl)cc3)ccc21 ?
TPT1 inhibitor: 60*; PHOSPHO1 block: -10; WT yeast gro inh: -5; SKKanGAS inh: -3; Platelet DG rel: 11; TPT1 inh confirm: 7; RNase T1 counter: 12

How did Cc1ccc(NC(=O)CSc2nc(=O)n(CCCN3CCOCC3)c3c2CCCC3)c(C)c1 do in these assays?
TPT1 inhibitor: 66*; Rtt109 Vps75: 1; SKKanGAS inh: -4; Platelet DG rel: 17; TPT1 inh confirm: 3; RNase T1 counter: 4

How did CSc1nnc(C)c(/C=C/Nc2ccc(C)cc2)n1 do in these assays?
TPT1 inhibitor: 156*; PHOSPHO1 block: 14; WT yeast gro inh: 21; Rtt109 Vps75: -3; SKKanGAS inh: 2; Platelet DG rel: -6; TPT1 inh confirm: 134*; RNase T1 counter: 128*

Results for CCN1C(=O)/C(=C/C=C2\N(CC)c3cc(S(=O)(=O)N(C)C)ccc3N2c2ccccc2)SC1=S ?
TPT1 inhibitor: 136*; PHOSPHO1 block: 20; Rtt109 Vps75: 37; SKKanGAS inh: 25; Platelet DG rel: 33; TPT1 inh confirm: 94*; RNase T1 counter: 94*

How did CCOC(=O)C1=C(C)NC(C)=C(C(=O)OCC)C1C(=O)OCC(=O)N(C)Cc1ccccc1 do in these assays?
Rtt109 Vps75: -14

How did CN(C(=O)c1ccc(NC(=O)Cc2cccc(NC(=O)C3CCCN(C(=O)C4CCC4)C3)c2)cc1)C1CCCC1 (centres undefined) do in these assays?
Rtt109 Vps75: 19

Results for C=CCN(C(=O)c1csnn1)C(C(=O)NC1CCCC1)c1ccc(OC)cc1 (centres undefined) ?
TPT1 inhibitor: 0; PHOSPHO1 block: 32; Rtt109 Vps75: 2; SKKanGAS inh: 20; Platelet DG rel: 2

How did COc1cc(/C=C(\C#N)c2nc3ccccc3[nH]2)cc(OC)c1O do in these assays?
TPT1 inhibitor: 137*; PHOSPHO1 block: -9; WT yeast gro inh: 3; Rtt109 Vps75: 1; SKKanGAS inh: -18; Platelet DG rel: 2; TPT1 inh confirm: 133*; RNase T1 counter: 124*

What do the screens show for `Cc1ccc(N=C2NC(=O)/C(=C/c3cn(C)c4ccccc34)S2)cc1C`?
TPT1 inhibitor: 117*; PHOSPHO1 block: 2; WT yeast gro inh: 45; Rtt109 Vps75: -5; TPT1 inh confirm: 121*; RNase T1 counter: 125*
